# Test results reported in the supplement of paper PMC3334620.
# In all, about 33,000 sequences were measured (“E-score (-0.5 to 0.5)”: median about -0.035, highest 2% from about 0.34 on). This excerpt belongs to a sample that is enriched for the highest values.
# Target: T1, Mot3 (UniProt P54785)
# T1 sequence: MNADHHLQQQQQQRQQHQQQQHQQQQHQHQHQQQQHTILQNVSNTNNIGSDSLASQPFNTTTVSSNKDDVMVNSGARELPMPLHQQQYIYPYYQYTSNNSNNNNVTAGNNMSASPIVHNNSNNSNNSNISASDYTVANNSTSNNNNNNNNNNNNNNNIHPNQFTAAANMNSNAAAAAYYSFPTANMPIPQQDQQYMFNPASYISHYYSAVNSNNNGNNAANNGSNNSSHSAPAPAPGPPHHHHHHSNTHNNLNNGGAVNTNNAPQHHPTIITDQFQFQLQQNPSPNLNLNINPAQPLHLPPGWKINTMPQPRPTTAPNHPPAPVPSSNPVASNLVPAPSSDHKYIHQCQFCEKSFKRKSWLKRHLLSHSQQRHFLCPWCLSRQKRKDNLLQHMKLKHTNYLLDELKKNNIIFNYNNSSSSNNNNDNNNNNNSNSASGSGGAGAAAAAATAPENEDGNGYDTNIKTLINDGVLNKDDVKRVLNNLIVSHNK
# Experiment: PBM E-score (8-mer binding enrichment) (E-score (-0.5 to 0.5)); higher = stronger / more preferred TF binding
# Conditions: protein concentration: 200 nM; construct: GST-full length
# Method: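 Universal 'all 10-mer' protein binding microarrays (Agilent AMADID 015681) probed with GST-tagged S. cerevisiae TFs (full-length or DBD) made by in vitro transcription/translation (PURExpress), about 100-200 nM. Bound TF was detected with fluorescent anti-GST. Each ungapped 8-mer (which stands for itself and its reverse complement) is scored by the PBM enrichment score (E-score), a modified Wilcoxon-Mann-Whitney statistic from -0.5 to +0.5, computed with the Universal PBM Analysis Suite. Scale: above 0.35 generally sequence-specific binding.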
row,Sequence,PBM E-score
1,CACCAGAG,-0.0278
2,CGGCAACA,0.0868
3,GTCGTGTA,0.376
4,GCCACAGA,-0.0635
5,GCCTTGCC,0.416
6,CTAAGGCA,0.452
7,ATGAACTG,0.0964
8,CCTACACG,0.336
9,AGGTACCG,0.407
10,ACGCAACT,0.0644
11,AGAACGCT,-0.186
12,GGATGAAC,-0.105
13,AACATAGA,0.2
14,AAAAGGAT,0.157
15,GAGGTACA,0.192
16,CGTTGGCA,0.00506
17,TACATATA,0.317
18,ATGCTATG,0.19
19,GTCGAGCA,-0.114
20,ATGCGGCA,-0.115
21,AACATGTC,0.296
22,CCCGACGC,-0.262

row,Sequence,PBM E-score
1,CGAGAACG,-0.206
2,AAGTGCTC,-0.203
3,AGTTTACA,0.363
4,CAAAGGCG,0.233
5,GAGGTACC,-0.0594
6,GAATACAC,0.363
7,AAAGTAGC,-0.0505
8,AGGCATGG,0.229
9,GGGCTAAA,-0.189
10,GGTGACAA,-0.12
11,GTGTAAAC,0.387
12,CTCGTCGA,-0.0922
13,AGTGCCGC,-0.373
14,AGAGACGA,-0.246
15,ACGTTCCG,-0.144
16,GTTACATA,0.333
17,GCGCTCGA,-0.00313
18,TATGTTAA,0.396
19,TGTCAAAA,0.241
20,CAAGGCCG,-0.0783
21,ACTACACG,0.386
22,CTGTCTCA,-0.258

row,Sequence,PBM E-score
1,GTCCTAAA,0.125
2,ATGTAATG,0.395
3,ACAGCGGC,-0.112
4,CATGTTTC,0.24
5,ACACCGGA,0.0203
6,GGCCTAAA,0.0327
7,CCAGGCCC,-0.101
8,CCCGCTTC,-0.191
9,GGGAACCA,-0.175
10,ATGGGCAC,0.333
11,AGGTAATC,0.344
12,AACGTTAT,0.123
13,CCAGGCGA,-0.155
14,ATAACATG,0.36
15,CTACTGGA,-0.174
16,ACACGGGA,0.29
17,AATACCCC,-0.248
18,CTTGCCTA,0.488
19,AGCATGTC,0.218
20,ACGATCTC,-0.198
21,AAACAAGC,0.0864
22,TATGGCAA,-0.0849

row,Sequence,PBM E-score
1,CACTGTGA,-0.103
2,CCTATTAC,0.344
3,AGTGTTGA,0.073
4,TTCGCAAA,0.0552
5,CAGGCATA,0.319
6,ACAATGGT,-0.058
7,GGGAAACC,-0.00353
8,AAGCAACG,0.0783
9,ATACCTAA,0.071
10,CATGTTGA,0.401
11,CAAGGACC,0.0666
12,GCTGGACC,-0.332
13,AGGATTGC,-0.0652
14,AAGGTAAA,0.334
15,CCCAGGCG,-0.061
16,CAAGGAAA,0.317
17,CTACTGGC,-0.182
18,GCGTGTAC,0.337
19,CTCCAAAA,-0.179
20,ATAAGGAA,0.299
